Sampled rows, rich in hits. Any-hit rate of the full collection: about 2.4%.
D2 ag-1: Beta-Arrestin HTS for Positive Allosteric Modulators of the Human D2 Dopamine Receptor: Agonists; D(2) dopamine receptor (Homo sapiens), P14416; DiscoveRx PathHunter D2 beta-arrestin, luminescence, 90 min; 100% = 57 uM dopamine signal; activation, % (concentration not given with the values); 360,000 compounds, 0.084% hits; AID 624465, 2012; in the data active = activation above about 40%
Target sequence (P14416 whole entry, looked up): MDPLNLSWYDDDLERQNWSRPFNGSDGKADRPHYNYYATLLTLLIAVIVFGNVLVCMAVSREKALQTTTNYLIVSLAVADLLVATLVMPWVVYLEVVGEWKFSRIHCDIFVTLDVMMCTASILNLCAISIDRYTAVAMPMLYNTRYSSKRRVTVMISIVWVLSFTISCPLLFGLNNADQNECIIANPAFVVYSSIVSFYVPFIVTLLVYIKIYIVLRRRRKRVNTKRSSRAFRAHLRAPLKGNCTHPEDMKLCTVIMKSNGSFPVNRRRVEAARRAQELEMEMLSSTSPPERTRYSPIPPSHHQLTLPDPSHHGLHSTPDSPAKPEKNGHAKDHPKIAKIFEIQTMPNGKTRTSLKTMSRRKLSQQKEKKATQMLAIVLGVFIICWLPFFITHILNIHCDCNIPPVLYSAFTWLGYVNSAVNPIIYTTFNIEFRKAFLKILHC
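DiscoveRx PathHunter D2 beta-arrestin cells (2,100/well) attached overnight, then compound-stimulated 90 min at 37 C in HBSS/10 mM HEPES/0.1% Tween-20 buffer; beta-galactosidase complementation read by luminescence after 1 h at ambient temperature. Dopamine 57 uM final (EC100) as control.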
D2 ag-2: HTS Assay for Allosteric Agonists of the Human D2 Dopamine Receptor: Primary Screen for Agonists; D(2) dopamine receptor (Homo sapiens), P14416; HEK293 T-REx D2 cells, calcium flux agonist mode; activation, % at 2 µM; 340,000 compounds, 0.53% hits;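 active = activation over 3 SD above normal in the single-dose calcium agonist read, cut at about 30% in these data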; also: 0% is about no effect
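Agonism is scored from calcium flux in a force-coupled, inducible HEK293 cell line expressing D2, read kinetically for 180 s after compound addition against dopamine controls.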
D2 PAM-1: HTS Assay for Positive Allosteric Modulators of the Human D2 Dopamine Receptor: Primary Screen for Potentiators | potentiation, % at 10 µM | HEK293 T-REx D2, calcium flux, EC20 dopamine potentiation | AID 485347, 2010 | 340,000 compounds, 0.34% hits;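 active = potentiation over 3 SD above the plate norm, cut at about 30% in these data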; also: 0% is about no effect
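Cells plated with tetracycline inducer and held overnight at 30 C; calcium dye loaded 30–90 min at room temperature; baseline taken, compound added and read 180 s; EC20 dopamine then added and read 180 s.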
D2 PAM-2: Beta-Arrestin HTS for Positive Allosteric Modulators of the Human D2 Dopamine Receptor: Potentiators; D(2) dopamine receptor (Homo sapiens), P14416; DiscoveRx D2 beta-arrestin cells, luminescence, 90 min; 100% = 57 uM dopamine signal; potentiation, % (concentration not given with the values); 360,000 compounds, 0.23% hits; AID 624464, 2012; in the data active = potentiation above about 50%
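PathHunter beta-arrestin assay in DiscoveRx D2 cells. Compounds were added with an EC20 of dopamine (50 nM final) for 90 min at 37 deg C. Luminescence was read 1 h after detection reagent, with 57 uM dopamine as the EC100 control.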
D2 antagonist: HTS Assay for Allosteric Antagonists of the Human D2 Dopamine Receptor: Primary Screen for Antagonists. D(2) dopamine receptor (Homo sapiens), P14416. inhibition, % at 10 µM. HEK293 TREx D2 cells, calcium flux, dopamine EC80. 340,000 compounds, 2% hits. AID 485344, 2010; in the data active = inhibition above about 30%; inactive = below that, where a call was filed; also: 0% is about no effect
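Read-out: kinetic calcium fluorescence (1 cycle/s) in inducible HEK293 T-REx D2 cells after an EC80 dopamine addition that followed 180 s compound preincubation. Loss of the dopamine response indicates antagonism.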
Numbers without * were called inactive; ! = not confirmed by another sample.

O=C(O)c1cccc(CN2C(=O)c3ccccc3C2=O)c1 was read as D2 ag-1 -3, D2 ag-2 0, D2 PAM-1 2, D2 PAM-2 -4 and D2 antagonist -17.
Screening Cc1ccc(C(=O)COC(=O)C(Cc2c[nH]c3ccccc23)NC(=O)c2ccc(C(C)(C)C)cc2)cc1 (stereo not drawn) returned D2 ag-2 0 and D2 PAM-1 0.
`CSc1ccc2c(c1)C(N1CCN(C)CC1)Cc1ccc(F)cc1S2` (stereo not drawn) gave D2 ag-1 0 and D2 PAM-2 -12.
Screening CCOc1cc(/C=C2\CCCc3c2nc2ccccc2c3C(=O)O)ccc1OC returned D2 ag-1 -2, D2 ag-2 87*, D2 PAM-1 -27, D2 PAM-2 6 and D2 antagonist 38*.
CCC(=O)N/N=C/c1ccc(-c2ccc([N+](=O)[O-])cc2)o1 was read as D2 ag-1 7, D2 ag-2 0, D2 PAM-1 4, D2 PAM-2 -1 and D2 antagonist 14.
`CCN(c1ccccc1)S(=O)(=O)c1cc(C(=O)OC2CCOC2=O)ccc1C` (stereo not drawn) gave D2 ag-1 -1, D2 ag-2 1, D2 PAM-1 31*, D2 PAM-2 1 and D2 antagonist -48.
Screening COc1cc(CN(C)CCc2ccccc2)ccc1OCc1ccccc1 returned D2 ag-1 1, D2 ag-2 18, D2 PAM-1 -11, D2 PAM-2 -19 and D2 antagonist 36*.
Screening COc1cccc(CSc2nc3ccncc3n2CC(=O)Nc2ccc(OC)c(OC)c2OC)c1 returned D2 ag-2 1 and D2 PAM-1 -15.
Screening Cc1ncc(CN2CCC(CO)(CCc3ccccc3)CC2)s1 returned D2 ag-1 -3, D2 ag-2 1, D2 PAM-1 -38, D2 PAM-2 -23 and D2 antagonist 81*.
CN1CCN(c2nc(-c3ccccc3)ncc2S(=O)(=O)c2ccccc2)CC1 was read as D2 ag-1 -8, D2 ag-2 -1, D2 PAM-1 -22, D2 PAM-2 -6 and D2 antagonist 54*.
For O=C(Cn1nnc(-c2ccccc2NC(=O)c2ccccc2F)n1)NCc1ccco1 the results were D2 ag-1 0, D2 ag-2 1, D2 PAM-1 0, D2 PAM-2 9 and D2 antagonist 33*.
O=C(NCC(=O)N1CCN(C(=O)c2ccccc2)CC1)c1ccccc1 was read as D2 ag-1 -3, D2 ag-2 -1, D2 PAM-1 11, D2 PAM-2 -13 and D2 antagonist -8.
For Nc1cccc(N2C(=O)c3cccc4c(N)ccc(c34)C2=O)c1 the results were D2 ag-1 -3, D2 ag-2 49*, D2 PAM-1 2, D2 PAM-2 -21 and D2 antagonist -18.
Screening c1ccc(CN2CCN(c3nc4ccccc4n4cnnc34)CC2)cc1 returned D2 ag-1 -5, D2 ag-2 1, D2 PAM-1 -32, D2 PAM-2 -5 and D2 antagonist 68*.
For Cc1cc(N(CCO)Cc2ccccc2)n2nc(-c3ccc(C(C)(C)C)cc3)nc2n1 the results were D2 ag-2 1.
`O=C(COC(=O)C1CCN(S(=O)(=O)c2ccc(Cl)c(C(F)(F)F)c2)CC1)NCC1CCCO1` (stereo not drawn) gave D2 ag-1 -1 and D2 PAM-2 -13.
Screening COc1ccccc1N1CCN(C2CCCN(S(=O)(=O)c3ccc(C)cc3)C2)CC1 (stereo not drawn) returned D2 ag-1 -4, D2 ag-2 1, D2 PAM-1 -19, D2 PAM-2 -52 and D2 antagonist 66*.
`Cc1ccc(NC(=O)CSc2nncs2)cc1Cl` gave D2 ag-1 -2, D2 ag-2 3, D2 PAM-1 -19, D2 PAM-2 -19 and D2 antagonist 48*.
For COc1cc2c(cc1OC)CN(CC(=O)NC(=O)NCc1ccccc1)CC2 the results were D2 ag-1 -2, D2 ag-2 2, D2 PAM-1 25, D2 PAM-2 -3 and D2 antagonist 0.
Screening CC(=O)Nc1ccc(NC(=O)Nc2cccc(Cl)c2)cc1 returned D2 ag-1 -5, D2 ag-2 0, D2 PAM-1 -5, D2 PAM-2 -25 and D2 antagonist 16.
COc1ccc(C(=O)NC2CC3CCCC(C2)N3Cc2ccccc2)c(OC)c1 (stereo not drawn) was read as D2 ag-1 0, D2 ag-2 1, D2 PAM-1 -23, D2 PAM-2 -1 and D2 antagonist 86*.
For Cc1cc(OCC(=O)Nc2sc3c(c2C#N)CC(C)(C)NC3(C)C)c(C(C)C)cc1Cl the results were D2 ag-1 3, D2 ag-2 0, D2 PAM-1 7, D2 PAM-2 -2 and D2 antagonist 34*.
For Cc1nn(-c2ccccc2)c2c1N(CC(=O)N1CCN(c3ccccc3F)CC1)C(=O)CS2 the results were D2 ag-2 1 and D2 PAM-1 22.
Screening COc1ccc([N+](=O)[O-])cc1NC(=S)NC(NC(=O)C(c1ccccc1)c1ccccc1)C(Cl)(Cl)Cl (stereo not drawn) returned D2 ag-1 1, D2 ag-2 0, D2 PAM-1 -19, D2 PAM-2 -23 and D2 antagonist 71*.
For COc1ccc(Cc2nnc(NC(=O)c3c(-c4ccccc4)noc3C)s2)cc1 the results were D2 ag-1 -3, D2 ag-2 -2, D2 PAM-1 34*, D2 PAM-2 -2 and D2 antagonist -18.
For CN(Cc1ccc2c(c1)OCCO2)C(=O)CN1C(=O)NC2(CCCCC2)C1=O the results were D2 ag-1 -6, D2 ag-2 0, D2 PAM-1 4, D2 PAM-2 -9 and D2 antagonist -7.
For COc1ccc(OC)c(N2C(=O)CC(Cc3ccc(Cl)cc3)C2=O)c1 (stereo not drawn) the results were D2 ag-1 -2, D2 ag-2 1, D2 PAM-1 29, D2 PAM-2 -13 and D2 antagonist -22.
Screening O=C(COC(=O)c1ccc(F)c(S(=O)(=O)N2CCOCC2)c1)c1ccc(Cl)cc1 returned D2 ag-1 1, D2 ag-2 0, D2 PAM-1 2, D2 PAM-2 -2 and D2 antagonist 2.
Screening Cc1ccc(-c2cc(C(F)F)nc(NCc3cccs3)n2)cc1 returned D2 ag-1 -3, D2 ag-2 1, D2 PAM-1 3, D2 PAM-2 -5 and D2 antagonist 11.
For Cc1c(C(=O)NCc2cccc(Br)c2)oc2ccc3c(c12)C(=O)CC(C)(C)O3 the results were D2 ag-2 0 and D2 PAM-1 1.
Screening NC(=O)c1ccccc1NC(=O)CN1CCOCC1 returned D2 ag-1 -1, D2 ag-2 -1, D2 PAM-1 13, D2 PAM-2 -1 and D2 antagonist 31*.
Screening COc1ccccc1NS(=O)(=O)c1cccc(C(=O)NCC(c2ccco2)N2CCCCC2)c1 (stereo not drawn) returned D2 ag-1 -2, D2 ag-2 0, D2 PAM-1 4, D2 PAM-2 -41 and D2 antagonist 2.

High-throughput results: PubChem, National Center for Advancing Translational Sciences (NCATS)
